# High-throughput results deposited in PubChem by University of Kansas High Throughput Screening Laboratory.
# mHTT CaM bind – inhibitors of human mutant huntingtin-calmodulin interaction; AlphaScreen His-mHTT/GST-CaM binding, luminescence; inhibition, % at 15 µM; hit rate 3.6% among 190,000; AID 1671202;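 also: 0% = both proteins with DMSO and 100% = one protein alone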
# Pf apPOL inh – Pf-apPOL DNA polymerase inhibition | Recombinant Pf-apPOL, molecular beacon fluorescence, 1.5 h | inhibition, % at 10 µM | AID 1794808 | hit rate 0.25% among 210,000
# An asterisk follows results filed as active; i = inactive; . = no result shown. This is a sample that favours compounds with a hit; in the whole collection about 3.5% have one here. Rule as the data show it: active = inhibition above about 50%; inactive = the rest.
SMILES,mHTT CaM bind,Pf apPOL inh
CN(C)c1ccc(Nc2nc(-c3cccnc3)cs2)cc1,6,-8
CC(C)CNC(=O)c1nc2cccnc2n(C)c1=O,-2,0
CC(C)CC(C(O)=C(C#N)c1nc2ccccc2[nH]1)N1C(=O)c2ccccc2C1=O (stereo unspecified),92*,-4
Cc1ccc(C2CC(C(F)(F)F)n3nc(C(=O)NCCc4ccccc4)cc3N2)cc1 (stereo unspecified),39,5
Cc1ccc(C)n1-c1ccc(C(=O)ON2C(=O)CCC2=O)cc1,.,82*
COc1ccc(N2C(=O)C3CCCN3C2c2ccc(Cl)cc2)cc1Cl (stereo unspecified),2,-3
Cc1ccc(-c2cc(C(=O)NCc3ccccn3)c3ccccc3n2)s1,17,5
O=C(Nc1ccc(NC(=O)c2cccc(Br)c2)cc1)c1ccccc1,-6,-6
CCOC(=O)C1=C(C)c2ccccc2N(C(=O)OC)C1(C)C(=O)OCC (stereo unspecified),41,78*
Cc1ccccc1NC(=O)C1CC(=O)N(CCc2c[nH]c3ccc(F)cc23)C1 (stereo unspecified),9,2
CCCC(C)NC(=O)Cc1ccccc1 (stereo unspecified),-5,-2
c1ccc(C2=NN3C(C2)c2ccccc2OC3c2ccc3c(c2)OCO3)cc1 (stereo unspecified),5,-1
Cc1ccc(N2C(=O)S/C(=C\c3cccc([N+](=O)[O-])c3)C2=O)cc1,1,8
O=C(c1ccccc1)N1CCc2c(nc3cc(-c4ccccc4)[nH]n3c2=O)C1,49,51*
CCc1ccccc1NC(=O)C1CC(=O)N(c2ccc(C)c(C)c2)C1 (stereo unspecified),7,-7
O=C(CN1CCc2ccccc21)Nc1nnc(-c2cccs2)s1,.,0
Cc1ccc(-c2ccc(C)cc2[N+](=O)[O-])c([N+](=O)[O-])c1,.,-1
O=C(C[C@H]1C(=O)N(Cc2cccnc2)C[C@@H]1Cc1ccccc1)Nc1ccc(Br)cc1,27,-6
CC1=NN(C(=O)c2cc(Br)ccc2O)C(O)(c2ccccc2)C1 (stereo unspecified),98*,-9
OC[C@@H]1[C@@H](c2ccc(Cl)cc2)C(c2ccc(F)cc2)=NN1c1ccccc1,72*,-4
CC1=C(C)CC2C(=O)N(c3ccc(C)cc3)C(=O)C2C1 (stereo unspecified),-3,2
O=C(NC1(c2nc(-c3cccnc3)no2)CCCCC1)C1CC(=O)N(c2ccc(F)cc2)C1 (stereo unspecified),9,-4
CCCCN(C)C(=O)c1ccc2c(c1)NC(=O)C1CCCCN21 (stereo unspecified),1,0
O=C(NC(Nc1cccc(Cl)c1)C(=O)c1ccccc1)c1cccs1 (stereo unspecified),67*,27
O=C(NC(Nc1ccc(Cl)cc1Cl)C(Cl)(Cl)Cl)c1ccco1 (stereo unspecified),51*,10
SMILES,mHTT CaM bind,Pf apPOL inh
COCC(=O)N1CCC(Nc2ncnc3c2CCC3)CC1,-3,0
COc1ccc(CN2C[C@H](Cc3ccccc3)[C@@H](CC(=O)Nc3ccccc3)C2=O)cc1,68*,-7
N#CC1=C(N)n2c(s/c(=C\c3ccco3)c2=O)=C(C#N)C1c1ccco1 (stereo unspecified),46,-4
Cc1[nH]nc2nc(SCC(=O)N3CCCC3)n(-c3cccc(Cl)c3)c(=N)c12,46,-8
Cc1ccc(C2CC(c3ccc(F)c(Br)c3)n3nnnc3N2)cc1 (stereo unspecified),61*,-6
CSc1nccc(-c2ccsc2)n1,.,-10
Cc1ccc(C)c(S(=O)(=O)N2CCCC(C)(C(=O)NCc3ccccc3)C2)c1 (stereo unspecified),-4,-4
Cc1c(C)n(CC(O)CNc2ccccc2)c2ccccc12 (stereo unspecified),54*,-1
CC(C)Oc1cccc(C(=O)Nc2ccc(N3CCCC3)cc2)c1,99*,-7
Cc1ccccc1COCc1nn(C)c2c1CN(C(=O)C(C)C)CC2,9,-2
CCOc1cccc2c1OC(c1cc(OC)ccc1OC)N1N=C(c3ccco3)CC21 (stereo unspecified),8,-20
COc1cccc2cc(C(=O)Nc3cc(C)ccn3)c(=O)oc12,0,-3
O=C(c1ccccc1Br)N1CCN(c2nc(CN3CCCCC3)cs2)CC1,10,-6
O/N=C1\CC(O)(C(F)(F)F)Oc2ccc(Cl)cc21 (stereo unspecified),i,-5
Cc1cccc(N2CCN(C(=O)c3ccc4c(=O)n5c(nc4c3)SCC5)CC2)c1C,2,-8
Nc1ccc(-c2nc3ccc(-c4nc5ccc(N)cc5[nH]4)cc3[nH]2)cc1,51*,5
Cc1ccccc1C1C(C#N)=C(N)OC2=C1C(=O)CCC2 (stereo unspecified),-8,-1
COc1ccc(NC(=O)c2ccco2)c([N+](=O)[O-])c1,9,4
COc1cc(C(=O)Nc2nc3ccccc3n2C)cc(OC)c1OC,57*,-10
Cc1c(Br)c([N+](=O)[O-])nn1CC(=O)NCc1ccc(Cl)cc1,-2,0
CCCCCCCN1CCC(=O)N([C@H](CO)CC(C)C)CC1,11,-8
Cc1ccc2nc(Cc3ccccc3)c(NC(=O)C3CCCCC3)n2c1,54*,29
COc1ccc(C2=NC3(CCN(C(C)=O)CC3)NC(c3cc(Cl)ccc3O)C2)cc1 (stereo unspecified),99*,-4
Cc1ccc(-c2nnc(N3CCC(C(=O)NCc4ccccn4)CC3)o2)cc1,76*,-8
Cc1cc(C)c(S(=O)(=O)N2CCCC(C)(C(=O)NCc3cccc(F)c3)C2)c(C)c1 (stereo unspecified),8,-2
SMILES,mHTT CaM bind,Pf apPOL inh
O=C(Cn1c2c(c(=O)n3ncnc13)CCC2)NN=Cc1ccc(Cl)cc1,.,-13
Cc1cc2c(cc(C(=O)NCc3ccccn3)n2CC2CCC2)s1,57*,-2
O=C(Nc1nnc(SCc2c(F)cccc2Cl)s1)c1cc(-c2ccco2)on1,18,61*
O=C(c1ccc(Cl)c(Cl)c1)N1CCC(=O)N([C@H](COCc2cccc(C(F)(F)F)c2)Cc2ccccc2)CC1,100*,-4
CC(C)Oc1cccc(C(=O)N2CCCC2)c1,-2,-4
O=C1CCC(C(=O)Nc2ccccc2)N1 (stereo unspecified),1,-5
CCn1c(SCC(=O)Nc2ccc(F)cc2)nnc1-c1ccccc1,-2,-19
CN(CC(=O)N1N=C(c2cccs2)CC1c1ccccc1Cl)C(=O)C1CCC1 (stereo unspecified),26,3
CCN1c2ccccc2C(=O)NC12CCN(C(=O)NCc1ccc(F)cc1)CC2,1,-10
O=C1CS/C(=C(\C(Cl)=C(Cl)Cl)[N+](=O)[O-])N1c1ccc(F)cc1,36,4
O=C(CCc1ccc2cc[nH]c2c1)NCc1ccccn1,6,-5
O=C(Nc1ccccc1)C(Cc1c[nH]c2ccccc12)NC(=O)C(c1ccccc1)c1ccccc1 (stereo unspecified),89*,1
CN1CCN(CCNC(=O)C2CCc3sc(C(=O)N4CCCC4)cc3C2)CC1 (stereo unspecified),1,-3
O=[N+]([O-])c1ccc(C2Nc3c(Cl)cccc3C3C=CCC32)cc1 (stereo unspecified),18,19
N#Cc1nc(COc2ccccc2Cl)oc1NCCCn1ccnc1,100*,3
